This assay is described as follows: M. tuberculosis growth inhibition, HTS (AID 1259417).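 Also: bacteria grown with compound for 5 days at 37 °C.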 The settings on record: stronger effect = higher value, concentration not given here.
Setting [1] is: M. tuberculosis DsRed fluorescence growth inhibition.
Where [2] appears, read: M. tuberculosis growth inhibition.

The campaign covered roughly 1,100 compounds. About 760 (69%) were called active. No rule for the calls is given here. So high a share suggests a set chosen from earlier hits. Some of the results follow.

The term inhibition denotes the change of the read-out against control, counted positive when it falls. On to `CC1CCc2nc3sc4c(c3c(N)c2C1)CCCC4` (stereo not drawn), for which the inhibition is 99.8% (active) under setting [1] and 99.6% under setting [2].
On the same counts, the results for `CCN1CCc2c(sc(NC(=O)c3ccccc3)c2-c2nc3ccccc3s2)C1` are 52.7% (active) and 77.8%.
Taken in the same sequence, the figures for `CCOC(=O)C(C)Oc1ccc2c(-c3ccc(OC)cc3)cc(=O)oc2c1` (stereo not drawn) were 56.3% (active) and 89%.
Taken in the same sequence, the figures for `O=C(NCc1ccco1)c1cc([N+](=O)[O-])cc([N+](=O)[O-])c1` were 97.8% (active) and 93.5%.
On to `COC(=O)COc1ccc(NC(=O)COc2cccc(C)c2)cc1`, for which the inhibition was 68.1% (active) under setting [1] and 90.9% under setting [2].
On to `COC(=O)COc1ccc(CSCC(=O)Nc2ccc3ccccc3c2)cc1`, for which the inhibition is 33.1% (active) under setting [1] and 58.5% under setting [2].
On the same counts, the results for `O=S(=O)(Nc1cccc2cccnc12)c1ccc(Br)cc1` are 73.1% (active) and 91.6%.
Taken in the same sequence, the figures for `CC(C)(C)C(=O)NC(=S)NNC(=O)C(c1ccccc1)c1ccccc1` were 44.9% (active) and 30.8%.
On the same counts, the results for `CCc1ccc(Oc2nc([N+](=O)[O-])nn2C)cc1` are 98% (active) and 95.4%.
As for `Cc1scc(C(=O)NCc2ccco2)c1-c1ccccc1`, the inhibition is 2.71% (inactive) under setting [1] and 6.55% under setting [2].
On the same counts, the results for `COc1ccc(NC(=O)c2c(NC(=O)c3ccc([N+](=O)[O-])o3)sc3c2CCC3)cc1` are 96.5% (active) and 96.2%.
Taken in the same sequence, the figures for `CC(C)C(=O)N1CCN(c2ccc(NC(=O)c3ccc([N+](=O)[O-])o3)cc2)CC1` were 99.1% (active) and 100%.
In the case of `CC(C)Cn1c(N2CCN(Cc3ccc(Cl)c(Cl)c3)CC2)nc2c1c(=O)[nH]c(=O)n2C`, the inhibition was 7.43% (active) under setting [1] and 34.1% under setting [2].
On the same counts, the results for `Cc1ccc(CSc2nnc(CCCCCNC(=O)OC(C)(C)C)o2)cc1` are 30.6% (active) and 36.2%.
On the same counts, the results for `COC(=O)CSc1ccc2c(N)c(C(=O)OC)sc2c1` are 43.5% (active) and 77.1%.
As to `CC1Cc2cc(-c3nn(-c4ccccc4)cc3C=C3SC(=S)NC3=O)ccc2O1` (stereo not drawn), the inhibition reads like this: under setting [1], 27% (active); under setting [2], 38.2%.
For `CCN(CC)c1ccc(NC(=O)c2ccc([N+](=O)[O-])o2)c(C)c1`, the inhibition was 98.8% (active) under setting [1] and 99.7% under setting [2].
With `Cc1ccc(-c2csc(-c3ccncc3)n2)cc1C`, the inhibition is, setting by setting: under setting [1], 86.8% (active); under setting [2], 97.1%.
Taken in the same sequence, the figures for `C=CCOC(=O)COc1ccc2c(C)c(-c3ccccc3)c(=O)oc2c1` were 71.8% (active) and 92.5%.
Taken in the same sequence, the figures for `COc1ccc(C(=O)Oc2ccc(C(=O)OCc3ccccc3)cc2)cc1OC` were 3.52% (inactive) and -20.9%.
On the same counts, the results for `COc1ccc(OC(C)C(=O)Nc2ccc(I)cc2)cc1` (stereo not drawn) are 76% (active) and 79.3%.
Regarding `COc1ccc(NC(=O)C(Cc2c[nH]c3ccccc23)NC(C)=O)cc1` (stereo not drawn), the inhibition is 93.6% (active) under setting [1] and 90.1% under setting [2].
With `COC(=O)CN1C(c2cccc(Cl)c2)=Nc2ccc(Cl)cc2C1c1ccccc1` (stereo not drawn), the inhibition was 10.1% (active) under setting [1] and 40.7% under setting [2].
On the same counts, the results for `COc1cc2c(cc1NC(=O)Nc1ccc(Cl)cc1)oc1ccccc12` are 0.315% (inactive) and -15.8%.
On the same counts, the results for `O=C(CC(O)(C(F)(F)F)C(F)(F)F)Nc1ccc(Cl)c(Cl)c1` are 100% (active) and 101%.
On the same counts, the results for `O=C(CSc1nnc(-c2cccnc2)o1)N1CCC(Cc2ccccc2)CC1` are 95.4% (active) and 86.2%.
`CCOC(=O)C1CCN(C2=NC(=O)C(=Cc3ccc(Cl)cc3Cl)S2)CC1`: the inhibition reads like this: under setting [1], 51.5% (active); under setting [2], 55.8%.
On the same counts, the results for `CCC(Sc1nc2ccccc2o1)C(=O)Nc1nnc(C)s1` (stereo not drawn) are 92.7% (active) and 96.2%.
With `Cc1coc2c1C(=O)C(=O)c1c-2ccc2c1CCCC2(C)C`, the inhibition is 96.6% (active) under setting [1] and 98.4% under setting [2].
`Brc1ccc(Nc2nc(-c3ccccn3)cs2)cc1`: the inhibition is 91% (active) under setting [1] and 94.1% under setting [2].
Taken in the same sequence, the figures for `NC(=O)c1c(NC(=O)c2ccc([N+](=O)[O-])s2)sc2c1CCN(Cc1ccccc1)C2` were 25.9% (inactive) and 2.21%.
`O=C(Oc1cccc2cccnc12)c1ccco1`: the inhibition was 101% (active) under setting [1] and 99.7% under setting [2].
On the same counts, the results for `COc1ccc(Nc2nc(-c3ccccn3)cs2)c(OC)c1` are 92.1% (active) and 83.9%.
Taken in the same sequence, the figures for `CC(C)(C)n1cnc2cc(NC(=O)c3ccc(Cl)cc3)ccc21` were 19.9% (inactive) and 28.4%.
Taken in the same sequence, the figures for `CCC1=NN(C(=O)c2ccncc2)C(O)(c2ccc(Br)cc2)C1` (stereo not drawn) were 97.9% (active) and 93.4%.
With `COC(=O)c1c(-c2ccc(Cl)cc2)csc1NC(=O)c1c(F)c(F)c(F)c(F)c1F`, the inhibition is 91.1% (active) under setting [1] and 87.2% under setting [2].
On the same counts, the results for `Cc1cccnc1Nc1nc(-c2ccccn2)cs1` are 100% (active) and 100%.
As for `COC(=O)c1ccc(NC(=O)CC23CC4CC(CC(C4)C2)C3)cc1`, the inhibition reads like this: under setting [1], 5.38% (inactive); under setting [2], -0.346%.
As for `CC1=NN(C(=S)Cc2ccccc2)C(C)(O)C1` (stereo not drawn), the inhibition is, setting by setting: under setting [1], 5.87% (inactive); under setting [2], 14.6%.
On the same counts, the results for `CC1CCc2sc3ncnc(NCCc4ccccc4)c3c2C1` (stereo not drawn) are 35.8% (active) and 35.3%.
For `O=c1oc2ccccc2nc1/C=C(O)/C=C\c1ccccc1`, the inhibition by setting is: under setting [1], 99.1% (active); under setting [2], 98.9%.
Taken in the same sequence, the figures for `CCOc1ccc(C(=O)Nc2ccc(N3CCN(C(=O)c4cccs4)CC3)c(Cl)c2)cc1Br` were 14.9% (inactive) and -6.08%.
Taken in the same sequence, the figures for `CC(=O)N(C)c1ccc(OCC(O)Cn2c3ccc(Cl)cc3c3cc(Cl)ccc32)cc1` (stereo not drawn) were 0.0147% (inactive) and -14.7%.
On the same counts, the results for `Cc1c(Cc2ccccc2)c(NCCCO)n2c(nc3ccccc32)c1C#N` are 97.8% (active) and 87.9%.
As to `O=C(Nc1nnc(-c2ccc(Br)cc2)o1)c1ccc(Cl)s1`, the inhibition is 32.9% (active) under setting [1] and 79.2% under setting [2].
On the same counts, the results for `O=C(CC12CC3CC(CC(C3)C1)C2)Nc1ccc(F)c(Cl)c1` are 98.3% (active) and 95.1%.
On the same counts, the results for `Cc1ccc(C)c(OCC(=O)Nc2ccc(C(=O)OC(C)C)cc2)c1C` are 8.22% (inactive) and -22.5%.
Taken in the same sequence, the figures for `CC(=O)OCC#CCSc1nnc(-c2ccc(Br)cc2)o1` were 49.2% (active) and 48%.
As to `O=C(CSc1nnc(Cc2ccccc2)o1)Nc1nccs1`, the inhibition was 1.22% (inactive) under setting [1] and -3.79% under setting [2].
On the same counts, the results for `Cc1cc(OCc2nnc(SCC(=O)OC3CCCCC3)o2)ccc1Cl` are 94% (active) and 94.6%.
On the same counts, the results for `O=C(Nc1nnc(C2CCCCC2)s1)c1sc2ccccc2c1Cl` are 0.622% (inactive) and -19.5%.
Taken in the same sequence, the figures for `O=C(Oc1ccccc1)c1cccc2cccnc12` were 99.7% (active) and 101%.
In the case of `O=C(CSc1ccc(Br)cc1)Nc1cccc(Cl)c1`, the inhibition is 7.93% (inactive) under setting [1] and 16.8% under setting [2].
Taken in the same sequence, the figures for `O=C(C=Cc1ccccc1)Nc1nnc(-c2ccc3c(c2)CCCC3)o1` were 8.27% (inactive) and 19.3%.
Turning to `c1ccc(COc2ccccc2CNC23CC4CC(CC(C4)C2)C3)cc1`, the inhibition under setting [1] is 22.3% (inactive) and the inhibition under setting [2] is 3.79%.
Taken in the same sequence, the figures for `CCC(OC(C)=O)c1ccc(OC(C)=O)c(OC)c1` (stereo not drawn) were 99.1% (active) and 90.6%.
On the same counts, the results for `CCOC(=O)COc1ccc2c(=O)c(-c3ccccc3)coc2c1` are 96% (active) and 97%.
On to `O=C(Oc1cccc2cccnc12)c1ccccc1F`, for which the inhibition reads like this: under setting [1], 101% (active); under setting [2], 101%.
Taken in the same sequence, the figures for `Cc1ccc(-c2nnc(NC(=O)c3cc4ccccc4oc3=O)o2)c(C)c1` were 80.8% (active) and 88.6%.
On the same counts, the results for `CC(Oc1ccc(C(=O)NC2CCCCC2)cc1)C(=O)OCc1ccccc1Cl` (stereo not drawn) are 51% (active) and 69.4%.
Taken in the same sequence, the figures for `Cc1ccc(-c2nnc(NC(=O)C3CC3)o2)c(C)c1` were 49.6% (active) and 76.4%.
As to `Cc1ccc(-c2nnc(SCC(=O)Nc3cc(C)on3)o2)cc1`, the inhibition by setting is: under setting [1], 2.19% (active); under setting [2], 50.5%.
Taken in the same sequence, the figures for `CCOC(=O)C1=C(C)N(c2ccc(Br)cc2)C(=O)C1` were 6.73% (inactive) and 8.65%.
Take `Clc1ccc(COc2ccc3ccccc3c2CNCc2cccnc2)c(Cl)c1`: the inhibition by setting is: under setting [1], 73.9% (active); under setting [2], 65.8%.
On the same counts, the results for `O=C(Oc1cccc2cccnc12)c1ccc(S(=O)(=O)N2CCCCC2)cc1` are 99.4% (active) and 100%.
On the same counts, the results for `O=C1c2ccccc2C(=O)N1CCCCN(C(=O)c1cc([N+](=O)[O-])cc([N+](=O)[O-])c1)c1ccc(Cl)cc1` are 97.2% (active) and 92.5%.
On the same counts, the results for `O=C(CCNc1ccc(-c2ccccc2)cc1)c1ccco1` are 34.2% (active) and 84.3%.
With `Cn1nc([N+](=O)[O-])nc1Sc1nnc(-c2cccnc2)o1`, the inhibition is 87.1% (active) under setting [1] and 91.2% under setting [2].
Taken in the same sequence, the figures for `COc1ccccc1N1C(=O)c2cccc3cc([N+](=O)[O-])cc(c23)C1=O` were 89.8% (active) and 95.8%.
On the same counts, the results for `Cc1cc(C(C)(C)C)ccc1OCCOCCn1ccnc1` are 99.2% (active) and 100%.
Taken in the same sequence, the figures for `Cc1cc(C)nc(N=C(N)Nc2cc(Cl)ccc2Oc2ccccc2)n1` were 97.1% (active) and 99.6%.
For `CCOC(=O)COc1ccc2c(C)c(CC(=O)OC)c(=O)oc2c1`, the inhibition under setting [1] was 11.2% (active) and the inhibition under setting [2] was 54.4%.
On the same counts, the results for `c1ccc(CCN(Cc2ccccc2)C2CCN(Cc3c[nH]c4ccccc34)CC2)cc1` are 2.96% (inactive) and -21.5%.
On the same counts, the results for `C=CCOC(=O)COc1ccc2cc(-c3ccc(OC)cc3)c(=O)oc2c1` are 97.2% (active) and 98.4%.
Taken in the same sequence, the figures for `Cc1ccccc1C(=O)Nc1sc(Cc2ccccc2)c(C)c1C(N)=O` were -2.04% (inactive) and -9.31%.
With `CC(=NNc1nc(=O)[nH]nc1C)c1ccccc1O`, the inhibition is, setting by setting: under setting [1], 98.6% (active); under setting [2], 98.8%.
On the same counts, the results for `CC1=CC(C)(C)Nc2ccc(OC(=O)c3cccs3)cc21` are 49.6% (active) and 74.6%.
On the same counts, the results for `CSc1nc2nc3c(c(=O)n2[nH]1)CCCC3` are 23.8% (active) and 41.7%.
Taken in the same sequence, the figures for `Cc1ccc(NC(=O)c2cc3cc(Cl)cc(Cl)c3oc2=O)c(C)c1` were 9.67% (active) and 43.2%.
`CCCCNC(=O)Nc1nnc(-c2ccc(Cl)cc2)o1`: the inhibition runs as follows: under setting [1], 14.7% (inactive); under setting [2], 4.64%.
With `Cc1cc(O)ccc1Nc1nc(-c2ccccn2)cs1`, the inhibition by setting is: under setting [1], 71.9% (active); under setting [2], 77.7%.
On the same counts, the results for `O=C(Nc1nc(SCc2ccc(F)cc2)ns1)c1cc(F)c(F)cc1Cl` are 7.63% (inactive) and 5.06%.
On the same counts, the results for `CN(C)c1ccc(Nc2nc(-c3ccc(O)cc3O)cs2)cc1` are 36% (active) and 10.8%.
Taken in the same sequence, the figures for `O=C(C=Cc1cccc(C(F)(F)F)c1)Nc1cccc(Br)c1` were 9.1% (inactive) and 9.88%.
As to `O=C(Nc1nnc(-c2ccc(Cl)cc2)o1)c1ccc([N+](=O)[O-])o1`, the inhibition runs as follows: under setting [1], 98.3% (active); under setting [2], 98.8%.
On the same counts, the results for `CCOC(=O)COc1ccc2c(C)c(-c3ccc(OC)c(OC)c3)c(=O)oc2c1` are 10.3% (active) and 36.5%.
On the same counts, the results for `N#Cc1nc(-c2cccs2)oc1NCCc1ccccc1` are 100% (active) and 100%.
Taken in the same sequence, the figures for `O=C(c1cccs1)N(CCCn1ccnc1)c1nc2c(Cl)cccc2s1` were 91.1% (active) and 98.4%.
For the compound `CN(C)CC1CC(C(C)(C)C)CCC1=O` (stereo not drawn), the inhibition by setting is: under setting [1], 63.9% (active); under setting [2], 85.1%.

(Values after PubChem BioAssay AID1259417 (TB Discovery Research, Infectious Disease Research Institute, 2018).)
